What all share (test): NCI-60 one-dose screen, 48 h (100 = growth as untreated, 0 = no growth, -100 = all killed)
In one assay the test system is HCT-15 colon. Conditions: 10 µM unless noted.
A further assay deals with HT29 colon. The conditions noted are these: 10 µM unless noted.
In the next assay the test system is SNB-75 CNS. The conditions noted are these: 10 µM unless noted.
For a further assay, the system named is SNB-19 CNS. The conditions noted are these: 10 µM unless noted.
The next assay deals with U251 CNS. The conditions noted are these: 10 µM unless noted.
In a further assay the test system is SK-MEL-5 melanoma. The conditions noted are these: 10 µM unless noted.
The next assay has as its system UACC-62 melanoma. The conditions noted are these: 10 µM unless noted.
Another assay relates to LOX IMVI melanoma. Conditions: 10 µM unless noted.
Another assay has as its system SK-MEL-28 melanoma. The conditions noted are these: 10 µM unless noted.
The next assay concerns SK-MEL-2 melanoma. The conditions noted are these: 10 µM unless noted.
Another assay concerns EKVX NSCLC. The conditions noted are these: 10 µM.
For the next assay, the system named is SN12C renal. Conditions: 10 µM unless noted.
The test system of a further assay is UO-31 renal. Conditions: 10 µM unless noted.
The test system of a further assay is TK-10 renal. Conditions: 10 µM unless noted.
A further assay deals with ACHN renal. Conditions: 10 µM unless noted.
The test system of another assay is CAKI-1 renal. The conditions noted are these: 10 µM unless noted.
For another assay, the system named is A498 renal. Conditions: 10 µM unless noted.
A further assay relates to CCRF-CEM leukemia. Conditions: 10 µM.
In the next assay the test system is MOLT-4 leukemia. Conditions: 10 µM unless noted.
Another assay has as its system PC-3 prostate. Conditions: 10 µM unless noted.

Molecules are shown by their SMILES. This is part of a sample that, as a whole, favours compounds with a hit. Of some 83,000 tested, about 20% had one in any assay.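 Method: cells in 96-well plates; compound added at one concentration; 48 h incubation; percent growth measured; values under 10 scored active.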 Unmarked numbers belong to inactive results. Activity calls are given as the source filed them.

On to `COC(=O)[C@@H]1[C@H](O)[C@H](C)[C@H](O)[C@H](C)/C=C\C=C(C)C(=O)Nc2c(C)c(OC(C)=O)c3c(c2O)C(=O)C(C)=C2OCOC(=C23)C(C)=C[C@@](C)(O)[C@H](O)[C@@H](C)[C@H]1OC(C)=O`, for which the growth is 118% with HCT-15 colon; 110% with HT29 colon; 86.6% in the assay on SNB-75 CNS; 113% in the assay with SNB-19 CNS; 111% with U251 CNS; 103% with SK-MEL-5 melanoma. The growth in the assay on UACC-62 melanoma is 113%; in the assay on LOX IMVI melanoma it was 104%; in the assay on SK-MEL-28 melanoma, 138%; in the assay with SK-MEL-2 melanoma, 8.13% (active); in the assay on EKVX NSCLC, 112%; in the assay on SN12C renal it was 112%. For the same compound, the growth is 101% in the assay with UO-31 renal; 73.5% with TK-10 renal; 122% with ACHN renal; 116% in the assay on CAKI-1 renal; 141% with A498 renal; 99.3% in the assay with CCRF-CEM leukemia. The growth in the assay with MOLT-4 leukemia was 87.6%.
In the case of `CCCCCCC(=O)C(C)C`, the growth with HCT-15 colon was 102%; in the assay with HT29 colon it was 109%; with SNB-75 CNS, 95.1%; in the assay with SNB-19 CNS, 107%; in the assay on U251 CNS, 98.6%; in the assay on PC-3 prostate, 100%. Moreover, the growth in the assay on SK-MEL-5 melanoma is 101%; with UACC-62 melanoma, 107%; in the assay on SK-MEL-28 melanoma, 113%; in the assay with SK-MEL-2 melanoma, 115%; with SN12C renal it was 104%; in the assay with UO-31 renal, 92.3%. Also, the growth is 101% with TK-10 renal; 103% with ACHN renal; 91% in the assay with CAKI-1 renal; 115% in the assay on A498 renal; 96.6% with MOLT-4 leukemia.
Consider `CCOc1nc(-c2ccccc2)cc2c(O)c(C(=O)N/N=C/c3ccccc3O)[nH]c(=O)c12`, for which the growth was 94% in the assay with HCT-15 colon; 110% in the assay with HT29 colon; 86.3% with SNB-75 CNS; 97.2% in the assay with SNB-19 CNS; 101% in the assay with U251 CNS; 92.8% in the assay on PC-3 prostate. For the same compound, the growth in the assay with UACC-62 melanoma is 117%; in the assay with LOX IMVI melanoma, 101%; in the assay with SK-MEL-28 melanoma it was 67.4%; with SK-MEL-2 melanoma, 61.3%; in the assay with EKVX NSCLC, 97.3%; in the assay with SN12C renal it was 115%. Also, the growth is 73.5% in the assay with UO-31 renal; 140% in the assay on TK-10 renal; 107% in the assay on ACHN renal; 101% in the assay with CAKI-1 renal; 102% in the assay on A498 renal; 69.4% in the assay on CCRF-CEM leukemia. The growth in the assay on MOLT-4 leukemia is 17.1%.
As for `Clc1ccc(I)c2ccccc12`, the growth is 96.4% in the assay with HCT-15 colon; 111% in the assay with HT29 colon; 96.5% in the assay with SNB-75 CNS; 110% in the assay on SNB-19 CNS; 96.3% in the assay on U251 CNS; 102% in the assay with PC-3 prostate. Further, the growth in the assay on SK-MEL-5 melanoma is 109%; with UACC-62 melanoma, 111%; with LOX IMVI melanoma, 59.4%; in the assay on SK-MEL-28 melanoma, 114%; in the assay with UO-31 renal it was 82.6%; in the assay on TK-10 renal, 92.6%. Further, the growth with CAKI-1 renal is 95.6%; with A498 renal, 117%; in the assay on MOLT-4 leukemia it was 98.9%.
Consider `O=C(CN1CCN(c2cccc(Cl)c2)CC1)N1CCN(c2nnc(-c3ccc(Cl)cc3)c(-c3ccc(Cl)cc3)n2)CC1`, for which the growth in the assay with HCT-15 colon was 52.9%; in the assay on HT29 colon it was 59.3%; with SNB-75 CNS, 97.6%; in the assay on SNB-19 CNS, 77.6%; with U251 CNS it was 71.7%; in the assay on PC-3 prostate it was 25.4%. Further, the growth in the assay on SK-MEL-5 melanoma was 61.6%; in the assay with UACC-62 melanoma it was 71.4%; with LOX IMVI melanoma it was 71.5%; with SK-MEL-28 melanoma, 93.8%; with EKVX NSCLC, 59%; with SN12C renal it was 75.7%. Further, the growth was 90.2% in the assay on TK-10 renal; 65.3% in the assay with ACHN renal; 105% in the assay on CAKI-1 renal; 63.1% with A498 renal; 48.7% in the assay with CCRF-CEM leukemia; 36.4% in the assay with MOLT-4 leukemia.
In the case of `Oc1ccccc1/C=N/N=C\c1ccccc1Cl`, the growth was 95.5% with HCT-15 colon; 97.5% in the assay with HT29 colon; 86.7% in the assay on SNB-75 CNS; 91.5% in the assay with SNB-19 CNS; 93.4% in the assay with U251 CNS; 88.1% with PC-3 prostate. Moreover, the growth is 92.1% in the assay with UACC-62 melanoma; 86.2% with LOX IMVI melanoma; 105% in the assay on SK-MEL-28 melanoma; 102% in the assay on SK-MEL-2 melanoma; 75.9% with EKVX NSCLC; 92.6% in the assay with SN12C renal. In addition, the growth is 40.5% in the assay with UO-31 renal; 132% in the assay with TK-10 renal; 95.8% with ACHN renal; 86.8% in the assay with CAKI-1 renal; 141% in the assay with A498 renal; 1.42% (active) with CCRF-CEM leukemia. In addition, in the assay on MOLT-4 leukemia, the growth was 61.3%.
Consider `NCCCOc1cc2ccccc2cc1C(=O)Nc1ccc(Cl)cc1OC(=O)c1cc2ccccc2cc1OCCCN`, for which the growth with HCT-15 colon was -82.2% (active); with HT29 colon it was -94.9% (active); in the assay on SNB-75 CNS, -86.5% (active); with SNB-19 CNS it was -61.5% (active); with U251 CNS, -93.6% (active); in the assay on PC-3 prostate it was -93% (active). In addition, the growth with SK-MEL-5 melanoma was -96.1% (active); in the assay with UACC-62 melanoma, -71.1% (active); with LOX IMVI melanoma, -86.7% (active); with SK-MEL-28 melanoma, -89.3% (active); in the assay with EKVX NSCLC, -53.7% (active); with ACHN renal, -96.7% (active). Moreover, the growth is -75.7% (active) in the assay with CAKI-1 renal, -96.1% (active) in the assay on A498 renal and -17% (active) with MOLT-4 leukemia.
`CCCCCCCCCCC(C[N+](C)(C)C/C=C/c1ccccc1)C(O)c1ccccc1` (centres undefined): the growth in the assay on HCT-15 colon was 79.1%; in the assay with HT29 colon, -79.8% (active); with SNB-75 CNS, 5.59% (active); with SNB-19 CNS, 35.8%; in the assay on U251 CNS it was -93.9% (active); with PC-3 prostate, -29.9% (active). In addition, the growth was 30.6% in the assay on SK-MEL-5 melanoma; 17.4% in the assay on UACC-62 melanoma; 21.2% with SK-MEL-28 melanoma; -52.7% (active) with SK-MEL-2 melanoma; 15.8% with SN12C renal; 74.1% in the assay with UO-31 renal. Also, the growth in the assay with TK-10 renal was -2.74% (active); in the assay with CAKI-1 renal it was 87.5%; in the assay on A498 renal it was 59%.
For the compound `O=C(Nc1ccc(-n2cc(-c3ccncc3)c(-c3ccc(Cl)c(O)c3)n2)cc1)Nc1cc(C(F)(F)F)cc(C(F)(F)F)c1`, the growth with HCT-15 colon is 15.6%; in the assay on HT29 colon it was 0.312% (active); with SNB-75 CNS, -0.49% (active); in the assay on SNB-19 CNS, 27.1%; in the assay on U251 CNS it was 15.8%; in the assay with PC-3 prostate, 4.61% (active). The growth is -24.4% (active) with SK-MEL-5 melanoma; 5.53% (active) with UACC-62 melanoma; 19.8% in the assay on LOX IMVI melanoma; 16.1% in the assay with SK-MEL-28 melanoma; 15.9% with EKVX NSCLC; 35.3% with UO-31 renal. Besides, the growth in the assay with ACHN renal is 12%; in the assay on CAKI-1 renal it was 8.54% (active); with A498 renal, 17.7%; with CCRF-CEM leukemia, 2.13% (active); in the assay with MOLT-4 leukemia it was 9.3% (active).

These data come from PubChem BioAssay (NCI).
